# An excerpt weighted towards active compounds, which were near 2.5% of everything screened.
# Cruzain noTriton – inhibitors of Trypanosoma cruzi cruzain without detergent; P25779; purified cruzain, Z-FR-AMC fluorescence, no detergent; Potency, µM, without a hit: max response, negative = inhibition, actives largely listed as inhibitors; 2.3% of 200,000 active;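 further: plate controls were enzyme without inhibitor for no effect and buffer without enzyme for full effect; nearly all actives have a fitted effect of over 40% in size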
# Target sequence (P25779 123-467 limits assumed): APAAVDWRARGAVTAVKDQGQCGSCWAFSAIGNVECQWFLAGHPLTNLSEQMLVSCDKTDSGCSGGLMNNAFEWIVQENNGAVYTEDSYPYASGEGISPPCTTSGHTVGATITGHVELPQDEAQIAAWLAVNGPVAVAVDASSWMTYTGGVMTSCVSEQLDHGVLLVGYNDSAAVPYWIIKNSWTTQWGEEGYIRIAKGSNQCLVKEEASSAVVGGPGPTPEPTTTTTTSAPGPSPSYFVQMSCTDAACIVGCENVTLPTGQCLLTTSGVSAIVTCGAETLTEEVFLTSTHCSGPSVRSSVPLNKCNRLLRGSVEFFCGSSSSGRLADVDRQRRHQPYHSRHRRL
#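 Detergent-free condition (0.00005% Triton X-100) in acetate buffer pH 5.5 with DTT. 1.5 nM enzyme and compound were pre-mixed 15 min, then 2 uM Z-FR-AMC substrate added; reaction progress from fluorescence change between first and third reads (60 s).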
# Cruzain inh Det – blocks cruzain activity in presence of Triton detergent; P25779; purified cruzain, Z-FR-AMC fluorescence, 0.01% Triton; Potency, µM, for inactives: max response, negative = inhibition, most hits filed as inhibitors; AID 1478; 0.43% of 200,000 active;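 further: plate controls were neutral wells for no effect and buffer without enzyme for full effect; nearly all actives have a fitted effect of over 40% in size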
#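 Cruzain (1.5 nM) preincubated 15 min at RT with compound in 100 mM sodium acetate pH 5.5, 5 mM DTT, 0.01% Triton X-100. Reaction started with 2 uM Z-FR-AMC; AMC fluorescence (ex 360/em 450 nm) change over 60 s gave rate.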
# Papain inh – blocks papain protease activity, flagging nonselective cruzain hits; purified papain, Z-FR-AMC fluorescence cleavage; shares compounds with Cruzain inh Det; 41% of 410 active; Potency, µM, inactives show max response, negative = inhibition, most hits filed as inhibitors;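 further: 0% = no-compound wells and -100% = no-enzyme wells; nearly all actives have a fitted effect of over 35% in size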
# Target sequence (P00784 whole entry, looked up): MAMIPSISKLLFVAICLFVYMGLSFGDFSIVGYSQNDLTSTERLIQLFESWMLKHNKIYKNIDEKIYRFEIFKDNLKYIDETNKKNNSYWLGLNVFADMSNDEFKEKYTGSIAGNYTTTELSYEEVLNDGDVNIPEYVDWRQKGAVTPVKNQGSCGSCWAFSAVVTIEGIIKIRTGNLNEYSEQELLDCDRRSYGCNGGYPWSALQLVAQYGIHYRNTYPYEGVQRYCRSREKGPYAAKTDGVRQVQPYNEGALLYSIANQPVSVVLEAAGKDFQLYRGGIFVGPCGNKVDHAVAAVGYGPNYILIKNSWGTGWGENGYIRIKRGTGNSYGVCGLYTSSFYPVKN
# The depositor's hits bear a star; u = inconclusive; x = no result shown. The call rests on the fitted dose curve; in most records, active means well fitted curve in the direction sought with a large enough effect; inconclusive means small, poorly fitted or top-dose-only effect, or another doubt; inactive means no such curve, though single readings can be large; an effect the other way counts as inactive or inconclusive. Potency means the concentration at half of the fitted maximal effect.
SMILES,Cruzain noTriton,Cruzain inh Det,Papain inh
COc1ccc(C(=O)/C=C/c2cn(CC(O)CN3CCc4ccccc43)c3ccccc23)cc1OC (stereo unspecified),-26%,-5%,x
O=c1cc(-c2ccccc2Cl)oc2c(NS(=O)(=O)c3cc(Cl)cc(Cl)c3O)ccc(O)c12,5%,25µM*,4.5µM*
CC1Cc2ccccc2N1C(=O)CSc1nnc(Cc2ccccc2)n1CCc1ccccc1 (stereo unspecified),24%,-8%,x
CN(C)c1ccc(-c2cncnc2Nc2ccc(F)cc2)cc1,-15%,-2%,x
Cc1oc(=O)c(NC(=O)c2ccccc2)cc1C(=O)c1ccccc1,0.79µM*,3.2µM*,5%
CCCc1cc2c(cc1NC(=O)c1ccccc1C)OCO2,-4%,9%,x
COCCNC(=O)[C@H](C)/C=C/C(NC(=O)OCc1ccccc1)c1ccc(C(=O)OC)cc1 (stereo partly specified),u,-1%,x
COc1ccc(-c2nn3c(-c4cc(-c5ccccc5)n[nH]4)nnc3s2)cc1OC,x,x,-18%
CCN(CC)c1nc(C#N)nc(N2CCOCC2)n1,x,x,1µM*
NS(=O)(=O)c1ccc(NC(=O)CN2CCN(c3ccc(F)cc3)CC2)cc1,0%,0%,x
COc1cccc2c1[C@@H]1CN(CCCCn3c(=O)[nH]c4c(sc5ncc(-c6ccccc6)nc54)c3=O)C[C@@H]1CO2,u,28µM*,-13%
COC(=O)CCC(C)C1CCC2C3C(O)C[C@@H]4CC(O)CC[C@@]4(C)C3CC(O)[C@]12C (stereo partly specified),u,0%,3%
O=c1cc(-c2ccccc2Cl)oc2cc(O)cc(O)c12,-5%,-10%,x
Cc1ccc(C(=O)NC(=S)Nc2cccc(-c3nc4ccccc4s3)c2)cc1,u,0%,x
O=C(COC(=O)/C=C/c1ccc(Cl)cc1)Nc1ccccc1-c1ccccc1,10%,-4%,x
C=C(Cl)Cl,-1%,8%,x
COc1ccc(NS(=O)(=O)c2cc(NC(=O)/C=C/c3ccccc3OC)ccc2N2CCCCC2)cc1,3.2µM*,-3%,11%
Cc1ccc(C(=O)NCCn2c(N)c(C#N)c3nc4ccccc4nc32)cc1,u,-7%,28µM*
CCc1ccc(C(=O)c2cn(CC(=O)NCCc3ccc(OC)c(OC)c3)c3nc(C)ccc3c2=O)cc1,u,-3%,x
COC(=O)[C@H]1O[C@@H](c2cc(OC)c(C)c(OC)c2OCc2ccccc2)[C@H](C)[C@@H]2O[C@]12C,3%,-3%,x
Cc1ccc(-n2nc3ccc(NC(=O)c4ccc5c(c4)OCO5)cc3n2)cc1,-6%,-1%,x
CC1=C(C(=O)O)N2C(=O)C(NC(=O)C(N)c3ccccc3)C2SC1 (stereo unspecified),4%,0%,x
CCc1cc2c(cc3c(=O)n(CC(=O)NC4CCC(C)CC4)nc(CC)n32)s1 (stereo unspecified),6%,5%,x
COc1cccc(OC)c1C(=O)NC(=S)Nc1ccc2c(c1)C(=O)N(C)C2=O,-2%,-3%,x
CCCN(CCC)c1nc(N)nc(-c2cc(Cl)ccc2OC)n1,u,-5%,x
SMILES,Cruzain noTriton,Cruzain inh Det,Papain inh
Cc1cnc(CNc2ccnc(-c3cccc(NS(C)(=O)=O)c3)n2)cn1,7%,0%,x
O=C(Nc1nc(-c2ccccc2)c(-c2ccccc2)s1)c1ccc(S(=O)(=O)N(CCCl)CCCl)cc1,4µM*,-2%,17%
N#Cc1nc(N2CCCCC2)nc(N(c2ccccc2)c2ccccc2)n1,x,x,2.8µM*
COc1ccc(CCNC(=O)CCc2c(C)nc3c4cccnc4nn3c2C)cc1OC,-5%,-4%,x
Cc1cc(C(=O)CSc2nnnn2-c2ccccc2)c(C)n1CCc1ccccc1,-9%,1%,x
O=C(Cn1c(=O)n(Cc2nc(-c3ccccc3)no2)c(=O)c2cc3c(cc21)OCO3)Nc1ccccc1,u,-4%,x
Cc1cccc(Cn2c(C)c(C)c3cc(C(=O)NCc4ccco4)ccc32)c1,-19%,-6%,x
CCCCC[C@H](O)/C=C/C=C/C/C=C\CCCC(=O)O,-8%,2%,x
COc1ccc(C2CC(c3ccc(Cl)cc3)=NN2C(=O)c2cccc([N+](=O)[O-])c2)cc1 (stereo unspecified),u,-6%,x
CNC(=O)c1cc2cccc(OC)c2oc1=O,-7%,-3%,x
O=C(COc1ccccc1)N(Cc1cccnc1)c1nc2c(F)cccc2s1,-13%,-3%,x
C[C@@H](O)CCC[C@H](O)/C=C/[C@H]1[C@H](O)CC(=O)[C@@H]1C/C=C\CCCC(=O)O,-3%,2%,x
CCOc1ccc(CCNC(=O)c2ccc3c(c2)N(Cc2ccc(C)cc2)CCS3)cc1,u,-3%,x
Cc1ccc(C)c(CSc2nnc(C)n3c2cc2sccc23)c1,4%,-3%,x
COc1ccc2c(c1)c1c(c(=O)n(-c3ccc(C)cc3)c(=O)n1CC(=O)NCc1ccc(C)cc1)n2C,-2%,-2%,x
CN(C)CCCNS(=O)(=O)c1ccc(N2CCC(c3ccc(Cl)cc3)=N2)cc1,u,32µM*,28µM*
CCCCNC(=O)c1ccc2nc(-c3ccco3)c(-c3ccco3)nc2c1,16µM*,14µM*,16µM*
C[C@@H]1NCC[C@H](CC(=O)O)[C@H]1CC(=O)O,2%,2%,x
CCN(c1ccccc1)c1nc(N)nc(C#N)n1,x,x,11µM*
NC[C@@H]1O[C@@H](O[C@H]2[C@H](O)[C@H](O[C@@H]3O[C@H](CO)[C@@H](O)[C@H](N)[C@@H]3O)[C@@H](N)C[C@H]2N)[C@H](N)C[C@@H]1O,-6%,-2%,x
CC(=O)Nc1ccc(NC(=O)c2ccc3c(c2)CCN3S(=O)(=O)c2ccc(C)cc2)cc1,12%,0%,x
CN(CCNC(=O)c1cc2c(=O)n(C)c3ccccc3c2n1C)Cc1ccccc1,u,14µM*,-18%
CN1C(=O)C(/C(N)=N/NC(=O)c2ccccc2)C2CC1(C)Oc1ccccc12 (stereo unspecified),-2%,-2%,x
Oc1c(CN2CCc3ccccc3C2)cc(Cl)c2cccnc12,-5%,0%,x
Cc1cccc(NC(=O)c2ccc(N(Cc3ccccc3)S(C)(=O)=O)cc2)c1,11%,-7%,x
SMILES,Cruzain noTriton,Cruzain inh Det,Papain inh
CCOC(=O)N1CCN(C(=O)c2ccc3c(=O)n(CCC4=CCCCC4)c(=S)[nH]c3c2)CC1,u,-7%,x
O=C(Cn1cc(S(=O)(=O)N2CCN(c3ccccc3F)CC2)c2ccccc2c1=O)Nc1ccc(F)cc1Cl,u,-1%,x
COc1cccc(CN(C(=O)c2oc3ccc(Br)cc3c2C)C2CCS(=O)(=O)C2)c1 (stereo unspecified),17%,-6%,x
Cc1nn(-c2ccccc2)c(N2CCCC2)c1/C=N/Nc1ccc(S(=O)(=O)Nc2ccccc2)cc1[N+](=O)[O-],u,5%,x
O=C(O)c1ccc(N2CCCCC2)cc1,0%,-6%,x
CC1CCC(NC(=O)c2ccc3c(c2)N(Cc2cccc(F)c2)C(=O)c2ccccc2S3)CC1 (stereo unspecified),u,1%,x
CCn1c(=O)c2c(O)cc(=O)oc2c2ccccc21,-6%,-4%,x
Cc1cccc(C)c1OCCCn1c(CCNC(=O)C2CCCCC2)nc2ccccc21,7%,3.5µM*,-21%
Cc1ccc(N(CC(=O)NCc2ccc(OC(C)C)cc2)S(=O)(=O)N(C)C)cc1,9%,2%,x
CC(C)OC(=O)c1c(N)n(Cc2ccco2)c2nc3ccccc3nc12,13µM*,11µM*,-2%
N#Cc1ccc(CS(=O)(=O)c2nnnn2-c2ccccc2)cc1,4%,4%,x
C[C@@H]1OC(OC2C(OC3CC[C@@]4(C)C5CC=C6C7CC(C)(C)CC[C@@]7(C(=O)O)CCC6(C)C5(C)CCC4[C@]3(C)CO)OCC(O)C2O)C(O)C(O)C1O (stereo partly specified),u,-5%,x
CCCCNC(=O)c1ccc2nc(-c3cccs3)c(-c3cccs3)nc2c1,x,x,-5%
CCC(C(=O)NCCc1ccccc1)n1nc(C)c2sc3ccccc3c2c1=O (stereo unspecified),1%,-3%,x
CCOC(=O)c1c(C)n(Cc2ccco2)c2ccc(OC)cc12,9%,-18%,x
CC1(C)Cc2c(C#N)c(N3CCN(C(=O)c4ccco4)CC3)nc(Cc3ccccc3)c2CO1,14%,-1%,x
Fc1ccc(NC(=S)N/N=C/c2ccc(F)c(F)c2)c(F)c1,u,4%,x

# Assay outcomes (PubChem)
